For some assays here: Measured potencies and affinities stand elsewhere. Activity calls are given as the source filed them.
Key:
[1] = Ebola virus entry assay, blue channel fluorescence
[2] = Ebola virus entry reporter assay, green channel fluorescence
[3] = Ebola virus entry cell assay, ratio channel
[4] = Ebola virus entry assay, reporter ratio channel; AC50: Channel type: primary unless noted; outcome: Channel type: primary unless noted
[5] = Ebola virus entry assay, blue channel (ratio component)

Measured: outcome

COc1cc([C@@H]2c3cc4c(cc3[C@@H](O[C@@H]3O[C@@H]5CO[C@@H](C)O[C@H]5[C@H](O)[C@H]3O)[C@H]3COC(=O)[C@H]23)OCO4)cc(OC)c1O
inactive: [1] | [2] | [3]

C#CCC(Cc1cnc2nc(N)nc(N)c2n1)c1ccc(C(=O)N[C@@H](CCC(=O)O)C(=O)O)cc1 (stereo not given in full)
inactive: [1] | [2] | [3]

CO/N=C(\C(=O)N[C@@H]1C(=O)N2C(C(=O)O)=C(C[N+]3(C)CCCC3)CS[C@H]12)c1csc(N)n1
inactive: [1] | [2] | [3]

Cc1nnc(C(C)C)n1C1C[C@H]2CC[C@@H](C1)N2CC[C@H](NC(=O)C1CCC(F)(F)CC1)c1ccccc1 (stereo not given in full)
inactive: [1] | [4] inactive [Channel type: confirmation] | [5] | [3]

CN1C(=O)OC(C)(C)C1=O
inactive: [1] | [2] | [3]

O=P(O)(O)C(O)(Cn1ccnc1)P(=O)(O)O
inactive: [1] | [2] | [3]

OCCOCCN1CCN(C2=Nc3ccccc3Sc3ccccc32)CC1
inactive: [1] | [5] | [2] | [3]

CC(=O)NCCCS(=O)(=O)O
inactive: [1] | [2] | [3]

Nc1nc(/C(=C/CC(=O)O)C(=O)N[C@@H]2C(=O)N3C(C(=O)O)=CCS[C@H]23)cs1
inactive: [1] | [2] | [3]

CCCCC(C)(O)C/C=C/[C@H]1[C@H](O)CC(=O)[C@@H]1CCCCCCC(=O)OC (stereo not given in full)
inactive: [1] | [2] | [3]

C[C@@H]1[C@H](O)[C@@H](C)/C=C/C=C\C=C\C=C\C=C\C=C\C=C\[C@H](O[C@@H]2O[C@H](C)[C@@H](O)[C@H](N)[C@@H]2O)C[C@@H]2O[C@](O)(C[C@@H](O)C[C@@H](O)[C@H](O)CC[C@@H](O)C[C@@H](O)CC(=O)O[C@H]1C)C[C@H](O)[C@H]2C(=O)O (stereo in doubt)
inactive: [1] | [2] | [3]

CCOC(=O)C1=C[C@@H](OC(CC)CC)[C@H](NC(C)=O)[C@@H](N)C1
inactive: [1] | [2] | [3]

OCC(S)CS (stereo not given)
inactive: [1] | [2] | [3]

CN1[C@@H]2CCC[C@@H]1CC(NC(=O)c1nn(C)c3ccccc13)C2 (stereo not given in full)
inactive: [1] | [2] | [3]

CCOc1cc(CC(=O)N[C@@H](CC(C)C)c2ccccc2N2CCCCC2)ccc1C(=O)O
inactive: [1] | [2] | [3]

CO[C@H]1C=CO[C@@]2(C)Oc3c(C)c(O)c4c(O)c(c5c(c4c3C2=O)=NC2(CCN(CC(C)C)CC2)N=5)NC(=O)/C(C)=C\C=C/[C@H](C)[C@H](O)[C@@H](C)[C@@H](O)[C@@H](C)[C@H](OC(C)=O)[C@@H]1C
inactive: [1] | [2] | [3]

CN[C@H](CC(C)C)C(=O)N[C@H]1C(=O)N[C@@H](CC(N)=O)C(=O)N[C@H]2C(=O)N[C@H]3C(=O)N[C@H](C(=O)N[C@@H](C(=O)O)c4cc(O)cc(O)c4-c4cc3ccc4O)[C@H](O)c3ccc(c(Cl)c3)Oc3cc2cc(c3O[C@@H]2O[C@H](CO)[C@@H](O)[C@H](O)[C@H]2O[C@H]2C[C@](C)(N)C(O)[C@H](C)O2)Oc2ccc(cc2Cl)[C@H]1O (stereo not given in full)
inactive: [1] | [2] | [3]

CN(C)CCc1c[nH]c2ccc(Cn3cncn3)cc12
inactive: [1] | [2] | [3]

CC(CCc1ccccc1)NCC(O)c1ccc(O)c(C(N)=O)c1 (stereo not given)
inactive: [1] | [2] | [3]

CN1C(=O)CC(=O)N(c2ccccc2)c2cc(Cl)ccc21
inactive: [1] | [2] | [3]

O=C1Nc2ccc(Cl)cc2C(c2ccccc2Cl)=NC1O (stereo not given)
inactive: [1] | [2] | [3]
